Compounds without any hit were thinned out: in the full panel of roughly 79,000, 15% have a hit. Unmarked numbers belong to inactive results. Activity calls are given as the source filed them. Rule as the data show it: active = growth inhibition above about 70%; inactive = the rest.
Key:
[1] = NCI Yeast Anticancer Drug Screen. Data for the rad50 strain (AID 155);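 also: 0% = growth of vehicle-only cultures of the same strain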; settings: S. cerevisiae rad50 strain growth inhibition, active compounds read high
How it was run: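 Cells are treated with compound, grown, and their growth is then scored against vehicle-only cultures of the same repair-deficient yeast strain.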

[2] = NCI Yeast Anticancer Drug Screen. Data for the mec2-1 strain (AID 157); settings: S. cerevisiae mec2-1 strain, active compounds read high
How it was run: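 Compounds were applied to mec2-1 yeast cells. Their growth was then compared with that of vehicle-treated cultures to give growth inhibition.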

[3] = NCI Yeast Anticancer Drug Screen. Data for the sgs1 mgt1 strain (AID 161);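 also: 0% = growth of cultures given vehicle only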; settings: S. cerevisiae sgs1 mgt1 strain, active compounds read high
How it was run: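 Compounds are added to genetically altered yeast, and growth is compared with cultures given vehicle alone to give percent inhibition.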

[4] = NCI Yeast Anticancer Drug Screen. Data for the cln2 rad14 strain (AID 165);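 also: 0% = growth equal to vehicle treated cultures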; settings: S. cerevisiae cln2 rad14 strain, active compounds read high
How it was run: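 Strain: cln2 rad14 yeast, altered in cell cycle control and DNA damage repair. Read-out: growth inhibition vs vehicle.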

[5] = NCI Yeast Anticancer Drug Screen. Data for the bub3 strain (AID 167); settings: S. cerevisiae bub3 mutant strain, active compounds read high
How it was run: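 Part of a panel of yeast mutants defective in DNA damage repair or cell cycle regulation. Each strain is grown with compound, and inhibition is calculated relative to solvent-treated cultures.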

[6] = NCI Yeast Anticancer Drug Screen. Data for the mlh1 rad18 strain (AID 175); settings: S. cerevisiae mlh1 rad18 strain growth inhibition, active compounds read high
How it was run: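 A repair-deficient yeast strain is exposed to test compound, and growth is scored relative to vehicle-treated controls.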

[7] = at 5.0 µM (retest, dose inferred, filed as 0.5)
[8] = at 50.0 µM (retest, dose inferred, filed as 5.0)

Nc1nc(-c2ccccn2)cc2c(Cl)cccc12
growth inhibition [1, 7]: 12% | growth inhibition [1, 8]: 90% (active) | growth inhibition ([1]; at 50.0 µM): -2.3% | growth inhibition [2, 7]: 23% | growth inhibition [2, 8]: 96% (active) | growth inhibition ([2]; at 50.0 µM): -22.1% | growth inhibition [3, 7]: 21% | growth inhibition [3, 8]: 92% (active) | growth inhibition ([3]; at 50.0 µM): 11.7% | growth inhibition [4, 7]: 13% | growth inhibition [4, 8]: 75% (active) | growth inhibition ([4]; at 50.0 µM): 3.7% | growth inhibition [5, 7]: -8% | growth inhibition [5, 8]: 91% (active) | growth inhibition ([5]; at 50.0 µM): 17.6% | growth inhibition [6, 7]: 34% | growth inhibition [6, 8]: 96% (active) | growth inhibition ([6]; at 50.0 µM): 8.75%

O=C(NCc1ccccc1)C1C(=O)N(Cc2ccccc2)C(=O)/C1=N/O (configuration not stated)
growth inhibition [1, 7]: -16% | growth inhibition [1, 8]: -1% | growth inhibition ([1]; at 50.0 µM): -17.1% | growth inhibition [2, 7]: 2% | growth inhibition [2, 8]: 1% | growth inhibition ([2]; at 50.0 µM): 16.8% | growth inhibition [3, 7]: -14% | growth inhibition [3, 8]: -22% | growth inhibition ([3]; at 50.0 µM): 35.2% | growth inhibition [4, 7]: -4% | growth inhibition [4, 8]: -1% | growth inhibition ([4]; at 50.0 µM): -22.5% | growth inhibition [5, 7]: 2% | growth inhibition [5, 8]: -1% | growth inhibition ([5]; at 50.0 µM): 31.6% | growth inhibition [6, 7]: -2% | growth inhibition [6, 8]: -3% | growth inhibition ([6]; at 50.0 µM): 12.8%

Oc1ccc2ccccc2c1/C=N\Sc1ccccc1
growth inhibition [1, 7]: 11% | growth inhibition [1, 8]: 99% (active) | growth inhibition ([1]; at 50.0 µM): 97.5% (active) | growth inhibition [2, 7]: 18% | growth inhibition [2, 8]: 99% (active) | growth inhibition ([2]; at 50.0 µM): 99.3% (active) | growth inhibition [3, 7]: 15% | growth inhibition [3, 8]: 99% (active) | growth inhibition ([3]; at 50.0 µM): 98.5% (active) | growth inhibition [4, 7]: 7% | growth inhibition [4, 8]: 99% (active) | growth inhibition ([4]; at 50.0 µM): 41% | growth inhibition [5, 7]: -2% | growth inhibition [5, 8]: 99% (active) | growth inhibition ([5]; at 50.0 µM): 98.1% (active) | growth inhibition [6, 7]: 6% | growth inhibition [6, 8]: 99% (active) | growth inhibition ([6]; at 50.0 µM): 99% (active)

O=C1CC(c2ccccc2)c2c(ccc3ccccc23)O1 (configuration not stated)
growth inhibition [1, 7]: -1% | growth inhibition [1, 8]: 90% (active) | growth inhibition ([1]; at 50.0 µM): 87% (active) | growth inhibition [2, 7]: 1% | growth inhibition [2, 8]: 86% (active) | growth inhibition ([2]; at 50.0 µM): 62.2% | growth inhibition [3, 7]: -1% | growth inhibition [3, 8]: 86% (active) | growth inhibition ([3]; at 50.0 µM): 75.2% (active) | growth inhibition [4, 7]: 6% | growth inhibition [4, 8]: 77% (active) | growth inhibition ([4]; at 50.0 µM): 45.5% | growth inhibition [5, 7]: 6% | growth inhibition [5, 8]: 86% (active) | growth inhibition ([5]; at 50.0 µM): 72% (active) | growth inhibition [6, 7]: -1% | growth inhibition [6, 8]: 88% (active) | growth inhibition ([6]; at 50.0 µM): 72.8% (active)

Nc1ccccc1/C=C1/Sc2cc[nH]c2C1=O
growth inhibition [1, 7]: 2% | growth inhibition [1, 8]: 5% | growth inhibition ([1]; at 50.0 µM): 4.9% | growth inhibition [2, 7]: 1% | growth inhibition [2, 8]: -1% | growth inhibition ([2]; at 50.0 µM): 5.55% | growth inhibition [3, 7]: -2% | growth inhibition [3, 8]: -5% | growth inhibition ([3]; at 50.0 µM): -15.8% | growth inhibition [4, 7]: -1% | growth inhibition [4, 8]: -3% | growth inhibition ([4]; at 50.0 µM): 3.1% | growth inhibition [5, 7]: 15% | growth inhibition [5, 8]: 40% | growth inhibition ([5]; at 50.0 µM): 83.8% (active) | growth inhibition [6, 7]: 3% | growth inhibition [6, 8]: 10% | growth inhibition ([6]; at 50.0 µM): -9.8%

N#C/C(=C1/C(=O)c2ccccc2-c2ccccc21)c1ccccc1
growth inhibition [1, 7]: 92% (active) | growth inhibition [1, 8]: 97% (active) | growth inhibition ([1]; at 50.0 µM): 97.2% (active) | growth inhibition [2, 7]: 100% (active) | growth inhibition [2, 8]: 99% (active) | growth inhibition ([2]; at 50.0 µM): 98.2% (active) | growth inhibition [3, 7]: 99% (active) | growth inhibition [3, 8]: 99% (active) | growth inhibition ([3]; at 50.0 µM): 97.6% (active) | growth inhibition [4, 7]: 61% | growth inhibition [4, 8]: 97% (active) | growth inhibition ([4]; at 50.0 µM): 98.2% (active) | growth inhibition [5, 7]: 99% (active) | growth inhibition [5, 8]: 98% (active) | growth inhibition ([5]; at 50.0 µM): 98% (active) | growth inhibition [6, 7]: 99% (active) | growth inhibition [6, 8]: 99% (active) | growth inhibition ([6]; at 50.0 µM): 98.7% (active)

O=C(/C(O)=C(\O)C(=O)N(C1CCCCC1)C1CCCCC1)N(C1CCCCC1)C1CCCCC1
growth inhibition [1, 7]: 25% | growth inhibition [1, 8]: 93% (active) | growth inhibition ([1]; at 50.0 µM): 96.9% (active) | growth inhibition [2, 7]: -2% | growth inhibition [2, 8]: 89% (active) | growth inhibition ([2]; at 50.0 µM): 98.2% (active) | growth inhibition [3, 7]: 20% | growth inhibition [3, 8]: 87% (active) | growth inhibition ([3]; at 50.0 µM): 96.8% (active) | growth inhibition [4, 7]: -4% | growth inhibition [4, 8]: 66% | growth inhibition ([4]; at 50.0 µM): 79.7% (active) | growth inhibition [5, 7]: 4% | growth inhibition [5, 8]: 95% (active) | growth inhibition ([5]; at 50.0 µM): 95.5% (active) | growth inhibition [6, 7]: 14% | growth inhibition [6, 8]: 86% (active) | growth inhibition ([6]; at 50.0 µM): 97.8% (active)

C=C1C(=O)C23C(O)C1CC[C@H]2C12CCCC(C)(COC(C)=O)[C@H]1[C@H](O)[C@]3(O)OC2 (some centres not stated)
growth inhibition [1, 7]: 28% | growth inhibition [1, 8]: 94% (active) | growth inhibition ([1]; at 50.0 µM): 90.4% (active) | growth inhibition [2, 7]: 26% | growth inhibition [2, 8]: 97% (active) | growth inhibition ([2]; at 50.0 µM): 92.2% (active) | growth inhibition [3, 7]: 83% (active) | growth inhibition [3, 8]: 97% (active) | growth inhibition ([3]; at 50.0 µM): 92.2% (active) | growth inhibition [4, 7]: 77% (active) | growth inhibition [4, 8]: 96% (active) | growth inhibition ([4]; at 50.0 µM): 89.2% (active) | growth inhibition [5, 7]: 22% | growth inhibition [5, 8]: 96% (active) | growth inhibition ([5]; at 50.0 µM): 90% (active) | growth inhibition [6, 7]: 43% | growth inhibition [6, 8]: 95% (active) | growth inhibition ([6]; at 50.0 µM): 89.2% (active)

COc1ccc2c(c1)CCC1OC(c3cccnc3)OC21 (configuration not stated)
growth inhibition [1, 7]: -1% | growth inhibition [1, 8]: 18% | growth inhibition ([1]; at 50.0 µM): 65.8% | growth inhibition [2, 7]: -19% | growth inhibition [2, 8]: -4% | growth inhibition ([2]; at 50.0 µM): 36.9% | growth inhibition [3, 7]: -3% | growth inhibition [3, 8]: 8% | growth inhibition ([3]; at 50.0 µM): 75.8% (active) | growth inhibition [4, 7]: -5% | growth inhibition [4, 8]: 11% | growth inhibition ([4]; at 50.0 µM): 55% | growth inhibition [5, 7]: 10% | growth inhibition [5, 8]: 25% | growth inhibition ([5]; at 50.0 µM): 30.6% | growth inhibition [6, 7]: -10% | growth inhibition [6, 8]: -15% | growth inhibition ([6]; at 50.0 µM): 70.9% (active)

Source: PubChem BioAssay (NCI)
